A number with no mark means an inactive call.

Common to all, as to experiment: log2 ratio of Biotin-Ahx-Ub-VS probe labelling (fragment/DMSO); higher = less target engagement (more negative = stronger competition), active = hit call of the paper (q ≤ 0.05, log2 ratio ≤ -1)
Settings in all cases: compound concentration: 200 uM; treatment time: 3 h

For one experiment, the target named is T1, USP42 (UniProt Q9H9J4).
T1 sequence (whole entry): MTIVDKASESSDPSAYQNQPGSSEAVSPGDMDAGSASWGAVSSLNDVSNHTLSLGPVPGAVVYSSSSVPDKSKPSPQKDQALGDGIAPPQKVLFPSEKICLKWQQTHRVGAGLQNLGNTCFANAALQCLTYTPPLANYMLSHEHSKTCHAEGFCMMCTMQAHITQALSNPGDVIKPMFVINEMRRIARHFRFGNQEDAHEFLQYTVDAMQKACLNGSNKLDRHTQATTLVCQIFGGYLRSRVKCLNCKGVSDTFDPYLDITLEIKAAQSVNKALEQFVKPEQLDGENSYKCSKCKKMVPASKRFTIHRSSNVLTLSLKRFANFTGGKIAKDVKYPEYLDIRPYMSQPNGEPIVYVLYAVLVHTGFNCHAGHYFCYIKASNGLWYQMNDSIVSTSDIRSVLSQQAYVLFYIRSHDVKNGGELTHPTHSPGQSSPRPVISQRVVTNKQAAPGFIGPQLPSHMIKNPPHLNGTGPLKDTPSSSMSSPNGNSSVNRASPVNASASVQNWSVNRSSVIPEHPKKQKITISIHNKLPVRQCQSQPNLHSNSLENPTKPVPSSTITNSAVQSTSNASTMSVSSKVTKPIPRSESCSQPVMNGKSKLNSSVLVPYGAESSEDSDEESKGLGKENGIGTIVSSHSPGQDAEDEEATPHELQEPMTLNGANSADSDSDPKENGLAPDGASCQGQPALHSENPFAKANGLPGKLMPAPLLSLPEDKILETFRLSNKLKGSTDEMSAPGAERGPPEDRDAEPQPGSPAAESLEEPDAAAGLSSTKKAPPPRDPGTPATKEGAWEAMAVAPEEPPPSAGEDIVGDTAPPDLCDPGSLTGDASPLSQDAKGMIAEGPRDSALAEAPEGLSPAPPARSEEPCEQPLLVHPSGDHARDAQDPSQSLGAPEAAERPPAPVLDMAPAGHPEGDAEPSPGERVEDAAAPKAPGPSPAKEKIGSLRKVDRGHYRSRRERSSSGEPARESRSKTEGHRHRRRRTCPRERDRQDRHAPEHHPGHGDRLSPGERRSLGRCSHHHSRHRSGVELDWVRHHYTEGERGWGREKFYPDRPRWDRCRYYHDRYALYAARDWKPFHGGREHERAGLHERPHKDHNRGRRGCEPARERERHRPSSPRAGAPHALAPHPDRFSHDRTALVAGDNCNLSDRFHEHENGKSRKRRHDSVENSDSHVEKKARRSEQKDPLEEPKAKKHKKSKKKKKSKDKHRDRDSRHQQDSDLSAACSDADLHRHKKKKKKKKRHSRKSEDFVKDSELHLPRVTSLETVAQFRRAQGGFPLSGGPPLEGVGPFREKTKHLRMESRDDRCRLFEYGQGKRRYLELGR
The method, boiled down:
(§1)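 HEK293T lysate (495 µg per sample, in Tris/CHAPS/IGEPAL buffer with protease inhibitors) was exposed in triplicate for 3 h to fragment at 200 µM or to vehicle, then to Biotin-Ahx-Ub-VS at 0.5 µM final for 1 h. Labelled DUBs were enriched on NeutrAvidin, digested with LysC and trypsin, and analysed by diaPASEF LC-MS/MS. Spectronaut label-free quantities were normalised to the global median, and values are average log2 ratios of fragment over vehicle from an unpaired t-test. Only proteins with ≥2 unique peptides were used.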

A further experiment deals with USP46 (UniProt P62068). The method, boiled down: as §1
The next experiment concerns the target T2, USP47 (UniProt Q96K76).
T2 sequence (whole entry): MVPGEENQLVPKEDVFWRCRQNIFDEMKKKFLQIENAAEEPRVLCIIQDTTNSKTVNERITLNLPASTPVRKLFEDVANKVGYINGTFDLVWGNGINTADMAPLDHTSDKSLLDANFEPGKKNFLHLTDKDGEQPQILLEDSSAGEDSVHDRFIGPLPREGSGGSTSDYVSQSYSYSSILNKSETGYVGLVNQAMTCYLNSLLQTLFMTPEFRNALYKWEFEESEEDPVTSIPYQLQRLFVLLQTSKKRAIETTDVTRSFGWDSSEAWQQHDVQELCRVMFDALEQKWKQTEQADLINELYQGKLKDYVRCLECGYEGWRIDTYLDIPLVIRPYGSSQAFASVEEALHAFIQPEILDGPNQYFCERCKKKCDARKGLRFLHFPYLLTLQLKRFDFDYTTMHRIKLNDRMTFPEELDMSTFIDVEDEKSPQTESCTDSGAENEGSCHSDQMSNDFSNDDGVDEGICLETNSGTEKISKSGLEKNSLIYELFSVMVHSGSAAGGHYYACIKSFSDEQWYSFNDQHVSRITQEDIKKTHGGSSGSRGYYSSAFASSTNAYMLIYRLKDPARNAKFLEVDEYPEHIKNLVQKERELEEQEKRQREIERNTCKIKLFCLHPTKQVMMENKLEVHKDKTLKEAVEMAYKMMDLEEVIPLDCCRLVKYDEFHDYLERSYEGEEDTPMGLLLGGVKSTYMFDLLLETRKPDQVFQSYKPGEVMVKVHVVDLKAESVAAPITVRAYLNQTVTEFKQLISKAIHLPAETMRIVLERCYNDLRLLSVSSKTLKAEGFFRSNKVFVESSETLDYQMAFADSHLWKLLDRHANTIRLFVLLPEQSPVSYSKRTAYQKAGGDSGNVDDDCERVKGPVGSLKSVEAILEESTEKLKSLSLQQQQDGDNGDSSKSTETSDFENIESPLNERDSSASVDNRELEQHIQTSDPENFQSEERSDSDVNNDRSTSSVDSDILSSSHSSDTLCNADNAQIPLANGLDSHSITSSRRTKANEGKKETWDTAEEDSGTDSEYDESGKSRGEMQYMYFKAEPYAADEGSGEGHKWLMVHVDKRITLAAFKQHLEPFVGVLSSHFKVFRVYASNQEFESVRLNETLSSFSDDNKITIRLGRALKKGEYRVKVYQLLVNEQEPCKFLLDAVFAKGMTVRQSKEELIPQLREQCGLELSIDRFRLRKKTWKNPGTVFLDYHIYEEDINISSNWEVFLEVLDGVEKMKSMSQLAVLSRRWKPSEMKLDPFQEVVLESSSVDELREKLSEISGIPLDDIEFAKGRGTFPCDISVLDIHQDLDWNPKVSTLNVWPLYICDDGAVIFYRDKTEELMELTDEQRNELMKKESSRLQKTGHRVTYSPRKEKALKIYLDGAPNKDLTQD
The method, boiled down:
as §1

In a further experiment the target is T3, USP48 (UniProt Q86UV5).
T3 sequence (whole entry): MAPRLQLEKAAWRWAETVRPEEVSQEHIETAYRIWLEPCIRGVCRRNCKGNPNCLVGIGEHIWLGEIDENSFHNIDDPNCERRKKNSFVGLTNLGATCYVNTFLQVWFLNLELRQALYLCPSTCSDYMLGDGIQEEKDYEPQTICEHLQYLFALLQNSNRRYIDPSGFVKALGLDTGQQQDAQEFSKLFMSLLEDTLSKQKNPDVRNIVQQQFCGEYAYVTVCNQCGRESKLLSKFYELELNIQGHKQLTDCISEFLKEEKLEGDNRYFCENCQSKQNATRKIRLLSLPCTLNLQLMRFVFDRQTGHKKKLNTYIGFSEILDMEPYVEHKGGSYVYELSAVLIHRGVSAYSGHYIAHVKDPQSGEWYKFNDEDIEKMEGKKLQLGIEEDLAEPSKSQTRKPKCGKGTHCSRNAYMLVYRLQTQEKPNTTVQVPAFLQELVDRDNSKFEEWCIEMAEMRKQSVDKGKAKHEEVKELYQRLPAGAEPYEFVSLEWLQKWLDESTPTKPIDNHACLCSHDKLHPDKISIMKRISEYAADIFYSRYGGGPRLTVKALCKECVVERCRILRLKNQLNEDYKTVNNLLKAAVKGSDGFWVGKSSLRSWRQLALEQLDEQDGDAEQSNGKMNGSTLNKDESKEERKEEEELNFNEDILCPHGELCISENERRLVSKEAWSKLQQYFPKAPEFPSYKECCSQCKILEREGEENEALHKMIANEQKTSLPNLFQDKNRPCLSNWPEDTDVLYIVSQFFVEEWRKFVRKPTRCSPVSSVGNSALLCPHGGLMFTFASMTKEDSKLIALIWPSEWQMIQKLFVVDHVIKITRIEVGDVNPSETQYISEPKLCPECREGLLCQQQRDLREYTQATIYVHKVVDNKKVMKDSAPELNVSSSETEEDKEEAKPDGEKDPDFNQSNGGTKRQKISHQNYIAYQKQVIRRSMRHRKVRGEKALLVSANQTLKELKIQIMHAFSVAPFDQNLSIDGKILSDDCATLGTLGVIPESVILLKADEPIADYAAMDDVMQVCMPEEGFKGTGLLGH
The method in brief: as §1

The target in another experiment is T4, USP5 (UniProt P45974).
T4 sequence (whole entry): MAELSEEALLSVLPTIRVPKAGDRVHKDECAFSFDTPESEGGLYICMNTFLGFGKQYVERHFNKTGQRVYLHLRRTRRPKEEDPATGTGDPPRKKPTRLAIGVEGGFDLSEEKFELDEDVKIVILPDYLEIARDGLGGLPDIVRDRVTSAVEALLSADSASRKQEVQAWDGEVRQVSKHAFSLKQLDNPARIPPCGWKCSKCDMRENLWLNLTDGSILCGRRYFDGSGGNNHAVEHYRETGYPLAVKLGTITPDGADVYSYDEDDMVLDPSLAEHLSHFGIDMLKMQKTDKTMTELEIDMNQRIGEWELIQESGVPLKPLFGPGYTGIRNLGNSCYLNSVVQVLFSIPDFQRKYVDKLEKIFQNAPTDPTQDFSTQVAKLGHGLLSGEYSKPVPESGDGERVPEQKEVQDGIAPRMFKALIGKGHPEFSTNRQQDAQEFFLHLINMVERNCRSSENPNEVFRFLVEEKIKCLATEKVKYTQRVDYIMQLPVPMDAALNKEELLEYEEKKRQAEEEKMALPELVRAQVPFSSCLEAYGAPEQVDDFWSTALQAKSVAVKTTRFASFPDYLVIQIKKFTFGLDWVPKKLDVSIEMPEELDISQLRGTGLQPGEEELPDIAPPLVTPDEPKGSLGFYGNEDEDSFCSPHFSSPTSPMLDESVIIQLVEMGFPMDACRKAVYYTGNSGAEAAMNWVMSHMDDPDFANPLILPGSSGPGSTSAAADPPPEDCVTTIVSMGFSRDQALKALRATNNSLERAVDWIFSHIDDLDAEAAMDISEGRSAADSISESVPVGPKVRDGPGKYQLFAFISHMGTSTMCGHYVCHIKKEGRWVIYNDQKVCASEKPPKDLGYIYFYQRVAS
The method in brief: as §1

For a further experiment, the target named is USP54 (UniProt Q70EL1). The method, boiled down:
as §1

In another experiment the target is USP7 (UniProt Q93009). The method in brief:
as §1

In the next experiment the target is T5, USP8 (UniProt P40818).
T5 sequence (whole entry): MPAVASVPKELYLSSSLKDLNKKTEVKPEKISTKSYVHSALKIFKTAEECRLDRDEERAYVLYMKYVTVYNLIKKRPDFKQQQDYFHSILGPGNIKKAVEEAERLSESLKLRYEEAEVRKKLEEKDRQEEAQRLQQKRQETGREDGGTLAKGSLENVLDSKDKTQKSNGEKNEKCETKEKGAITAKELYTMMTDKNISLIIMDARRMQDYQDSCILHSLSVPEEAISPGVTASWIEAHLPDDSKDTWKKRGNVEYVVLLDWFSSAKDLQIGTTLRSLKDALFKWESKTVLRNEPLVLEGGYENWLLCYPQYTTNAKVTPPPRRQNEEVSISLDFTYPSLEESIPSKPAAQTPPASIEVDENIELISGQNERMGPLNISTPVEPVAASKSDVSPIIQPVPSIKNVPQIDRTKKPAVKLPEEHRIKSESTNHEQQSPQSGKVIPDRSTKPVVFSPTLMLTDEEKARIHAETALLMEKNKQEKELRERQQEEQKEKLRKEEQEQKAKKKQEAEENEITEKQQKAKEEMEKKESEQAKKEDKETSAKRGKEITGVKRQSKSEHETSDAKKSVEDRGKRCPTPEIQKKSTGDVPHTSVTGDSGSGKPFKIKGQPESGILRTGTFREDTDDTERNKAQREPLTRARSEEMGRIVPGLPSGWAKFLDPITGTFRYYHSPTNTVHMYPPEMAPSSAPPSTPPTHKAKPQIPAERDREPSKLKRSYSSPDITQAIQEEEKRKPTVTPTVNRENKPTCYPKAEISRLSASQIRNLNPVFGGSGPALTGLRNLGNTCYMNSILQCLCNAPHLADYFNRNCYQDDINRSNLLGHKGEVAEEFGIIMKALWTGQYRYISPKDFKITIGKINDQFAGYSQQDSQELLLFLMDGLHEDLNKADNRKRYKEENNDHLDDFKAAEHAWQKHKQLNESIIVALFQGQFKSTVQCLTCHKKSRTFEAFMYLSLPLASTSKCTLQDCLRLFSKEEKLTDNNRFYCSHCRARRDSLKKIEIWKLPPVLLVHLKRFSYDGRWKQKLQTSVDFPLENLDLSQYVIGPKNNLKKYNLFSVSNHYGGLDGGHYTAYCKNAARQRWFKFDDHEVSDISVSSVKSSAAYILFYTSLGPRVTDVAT
The method, boiled down: as §1

The next experiment concerns the target USP9X (UniProt Q93008). The method in brief:
as §1

A further experiment addresses UniProt O00487. The method in brief:
as §1

Sequence of USP7 (Q93009 whole entry, looked up): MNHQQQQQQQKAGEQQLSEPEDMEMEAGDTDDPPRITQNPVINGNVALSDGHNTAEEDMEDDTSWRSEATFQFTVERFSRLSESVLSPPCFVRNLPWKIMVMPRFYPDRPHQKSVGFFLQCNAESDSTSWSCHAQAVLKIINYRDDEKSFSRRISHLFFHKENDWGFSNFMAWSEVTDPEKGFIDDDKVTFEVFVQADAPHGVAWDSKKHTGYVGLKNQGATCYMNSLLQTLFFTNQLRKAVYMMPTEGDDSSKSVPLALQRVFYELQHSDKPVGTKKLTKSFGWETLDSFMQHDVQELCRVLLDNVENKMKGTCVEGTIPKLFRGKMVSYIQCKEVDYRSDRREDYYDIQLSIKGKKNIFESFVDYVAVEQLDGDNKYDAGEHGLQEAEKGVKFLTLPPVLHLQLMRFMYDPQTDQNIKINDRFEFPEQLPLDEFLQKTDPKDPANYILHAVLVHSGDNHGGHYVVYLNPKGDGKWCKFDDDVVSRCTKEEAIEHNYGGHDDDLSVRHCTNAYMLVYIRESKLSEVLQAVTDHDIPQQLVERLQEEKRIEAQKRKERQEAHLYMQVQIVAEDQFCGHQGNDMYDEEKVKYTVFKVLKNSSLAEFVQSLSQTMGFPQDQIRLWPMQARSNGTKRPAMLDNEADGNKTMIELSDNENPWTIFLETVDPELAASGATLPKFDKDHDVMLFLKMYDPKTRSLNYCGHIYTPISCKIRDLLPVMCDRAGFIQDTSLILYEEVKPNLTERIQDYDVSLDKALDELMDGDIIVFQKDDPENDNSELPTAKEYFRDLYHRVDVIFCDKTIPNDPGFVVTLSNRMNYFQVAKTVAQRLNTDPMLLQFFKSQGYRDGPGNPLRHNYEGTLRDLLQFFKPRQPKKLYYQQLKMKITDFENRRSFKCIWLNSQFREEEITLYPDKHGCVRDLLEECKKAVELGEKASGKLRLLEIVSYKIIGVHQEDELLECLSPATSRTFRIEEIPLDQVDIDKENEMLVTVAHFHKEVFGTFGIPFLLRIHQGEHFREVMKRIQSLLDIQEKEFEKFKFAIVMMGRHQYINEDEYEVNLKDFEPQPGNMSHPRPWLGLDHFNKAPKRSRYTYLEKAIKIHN
Sequence of USP9X (Q93008 whole entry): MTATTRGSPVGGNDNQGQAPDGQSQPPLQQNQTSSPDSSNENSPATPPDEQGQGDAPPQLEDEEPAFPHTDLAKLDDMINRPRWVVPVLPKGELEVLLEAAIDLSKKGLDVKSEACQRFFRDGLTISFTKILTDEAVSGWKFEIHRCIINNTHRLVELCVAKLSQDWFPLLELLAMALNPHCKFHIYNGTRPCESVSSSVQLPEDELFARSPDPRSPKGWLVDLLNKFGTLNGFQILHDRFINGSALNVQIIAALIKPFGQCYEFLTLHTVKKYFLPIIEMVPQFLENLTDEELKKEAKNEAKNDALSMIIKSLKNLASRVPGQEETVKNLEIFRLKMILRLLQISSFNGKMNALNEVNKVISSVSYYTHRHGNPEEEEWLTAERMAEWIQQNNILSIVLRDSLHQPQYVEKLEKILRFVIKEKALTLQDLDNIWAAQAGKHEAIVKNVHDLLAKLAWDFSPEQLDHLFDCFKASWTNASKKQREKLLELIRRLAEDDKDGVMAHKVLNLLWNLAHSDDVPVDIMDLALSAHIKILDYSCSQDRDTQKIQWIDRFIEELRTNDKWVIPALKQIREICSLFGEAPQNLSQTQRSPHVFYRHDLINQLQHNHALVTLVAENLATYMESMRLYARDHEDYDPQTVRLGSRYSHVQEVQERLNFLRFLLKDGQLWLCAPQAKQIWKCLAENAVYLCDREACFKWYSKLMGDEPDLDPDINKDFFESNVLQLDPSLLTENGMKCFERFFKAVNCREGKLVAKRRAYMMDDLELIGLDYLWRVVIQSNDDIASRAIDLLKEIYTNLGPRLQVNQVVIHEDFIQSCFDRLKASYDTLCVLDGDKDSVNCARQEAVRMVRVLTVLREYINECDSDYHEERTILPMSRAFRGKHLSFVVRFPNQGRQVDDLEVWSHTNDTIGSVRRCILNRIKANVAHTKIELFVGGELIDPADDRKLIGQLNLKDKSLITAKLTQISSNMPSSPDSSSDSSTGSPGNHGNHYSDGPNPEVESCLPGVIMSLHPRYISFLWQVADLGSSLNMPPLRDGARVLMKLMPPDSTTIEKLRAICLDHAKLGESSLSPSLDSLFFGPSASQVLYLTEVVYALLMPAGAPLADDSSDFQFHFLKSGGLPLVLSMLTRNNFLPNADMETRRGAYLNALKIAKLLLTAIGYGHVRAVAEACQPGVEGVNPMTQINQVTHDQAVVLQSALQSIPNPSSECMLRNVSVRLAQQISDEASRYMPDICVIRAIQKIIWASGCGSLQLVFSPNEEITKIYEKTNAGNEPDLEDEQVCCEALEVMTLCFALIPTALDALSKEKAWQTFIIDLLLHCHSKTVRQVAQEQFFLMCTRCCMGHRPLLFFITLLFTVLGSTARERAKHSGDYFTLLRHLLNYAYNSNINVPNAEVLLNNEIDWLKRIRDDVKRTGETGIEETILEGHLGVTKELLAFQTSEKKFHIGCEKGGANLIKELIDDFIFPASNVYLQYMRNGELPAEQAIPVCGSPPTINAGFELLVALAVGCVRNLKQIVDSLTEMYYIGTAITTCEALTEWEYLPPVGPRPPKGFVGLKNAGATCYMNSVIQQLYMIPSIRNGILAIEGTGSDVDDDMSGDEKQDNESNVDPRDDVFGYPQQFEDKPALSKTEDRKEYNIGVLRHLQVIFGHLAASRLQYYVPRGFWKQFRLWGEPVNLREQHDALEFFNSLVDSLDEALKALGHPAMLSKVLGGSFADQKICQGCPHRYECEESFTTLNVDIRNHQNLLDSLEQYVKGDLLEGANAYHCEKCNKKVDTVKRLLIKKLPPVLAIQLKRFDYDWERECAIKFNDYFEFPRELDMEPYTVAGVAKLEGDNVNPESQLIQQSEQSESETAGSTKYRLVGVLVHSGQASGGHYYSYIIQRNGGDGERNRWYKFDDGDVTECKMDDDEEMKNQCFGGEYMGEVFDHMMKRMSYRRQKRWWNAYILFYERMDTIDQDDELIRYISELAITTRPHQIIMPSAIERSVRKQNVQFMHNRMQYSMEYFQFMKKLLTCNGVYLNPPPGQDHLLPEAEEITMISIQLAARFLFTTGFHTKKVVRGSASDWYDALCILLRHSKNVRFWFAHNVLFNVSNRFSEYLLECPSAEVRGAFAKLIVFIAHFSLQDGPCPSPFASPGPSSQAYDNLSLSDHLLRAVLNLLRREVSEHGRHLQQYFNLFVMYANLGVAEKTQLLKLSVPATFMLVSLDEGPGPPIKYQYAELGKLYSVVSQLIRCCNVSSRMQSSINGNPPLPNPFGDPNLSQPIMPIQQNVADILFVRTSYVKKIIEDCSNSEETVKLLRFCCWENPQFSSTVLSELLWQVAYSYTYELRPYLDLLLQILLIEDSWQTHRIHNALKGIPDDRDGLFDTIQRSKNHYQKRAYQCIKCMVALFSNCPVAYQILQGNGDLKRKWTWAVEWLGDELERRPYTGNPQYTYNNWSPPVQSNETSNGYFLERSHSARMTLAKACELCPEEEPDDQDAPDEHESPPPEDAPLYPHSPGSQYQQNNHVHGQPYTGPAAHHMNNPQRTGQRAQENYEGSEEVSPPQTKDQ
Sequence of USP46 (P62068 whole entry): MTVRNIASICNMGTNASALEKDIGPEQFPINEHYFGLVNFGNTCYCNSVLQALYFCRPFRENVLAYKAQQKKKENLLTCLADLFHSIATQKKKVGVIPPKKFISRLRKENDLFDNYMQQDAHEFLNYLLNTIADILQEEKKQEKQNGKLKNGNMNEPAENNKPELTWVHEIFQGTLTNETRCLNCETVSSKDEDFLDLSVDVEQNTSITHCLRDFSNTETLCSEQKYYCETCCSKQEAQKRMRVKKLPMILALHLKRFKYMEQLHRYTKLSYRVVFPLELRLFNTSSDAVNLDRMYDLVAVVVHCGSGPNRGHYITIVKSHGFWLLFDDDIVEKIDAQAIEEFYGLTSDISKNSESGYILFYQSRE
Sequence of UniProt O00487 (O00487 whole entry): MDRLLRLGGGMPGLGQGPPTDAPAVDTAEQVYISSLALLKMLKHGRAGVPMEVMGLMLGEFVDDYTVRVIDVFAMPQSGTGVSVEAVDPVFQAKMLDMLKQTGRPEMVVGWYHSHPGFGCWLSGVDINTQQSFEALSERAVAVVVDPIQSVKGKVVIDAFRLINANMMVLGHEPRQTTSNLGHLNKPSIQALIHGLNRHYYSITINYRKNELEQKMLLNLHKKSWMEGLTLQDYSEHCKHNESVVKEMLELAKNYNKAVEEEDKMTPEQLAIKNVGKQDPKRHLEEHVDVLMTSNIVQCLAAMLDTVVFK

Consider `CC(NC(=O)CCl)c1csc(-c2ccccc2)n1.Cl` (stereo not given), for which the “log2 ratio of Biotin-Ahx-Ub-VS probe labelling” value (“log2 ratio” below) in the experiment with USP42 was -0.201; in the experiment with USP46, -0.41; with USP47, 0.0356; in the experiment with USP48, -0.587; in the experiment with USP5, -0.0456; with USP54, 0.348. Besides, the “log2 ratio” value is -0.457 with USP7, -0.318 with USP8, -0.619 with USP9X and -0.213 with UniProt O00487.
`Cc1ccc(N(CCC#N)C(=O)CCl)cc1C`: the “log2 ratio” value was -0.126 with USP42; -0.12 with USP46; -0.28 with USP47; -1.01 (active) with USP48; 0.408 with USP5; -0.137 in the experiment with USP54. For the same molecule, the “log2 ratio” value with USP7 was -1.27 (active); with USP8 it was -0.394; with USP9X it was -0.324; with UniProt O00487, -0.246.
